Data published in the supplement of paper PMC10849652.
Targets with a hit are over-represented here; the source holds about 8,800 in all. About 0.5% of all pairs of compound and target were hits. A number with no mark means an inactive call.

Legend:
Assay in all cases: log2 fold change, soluble protein after heating vs DMSO (PISA); higher = thermal stabilisation; K562 lysate, 10 uM; active = over 0.2 and 3.5 SD of the protein, either way, in both replicates (recomputed)
Tubastatin A = compound: CN1CCc2c(c3ccccc3n2Cc2ccc(C(=O)NO)cc2)C1 [Tubastatin A]
Outline: (§1)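 K562 pellets were dounce-homogenised in PBS pH 7.4 containing 1 mM MgCl2, and the crude extract, at 1 mg/mL protein, was exposed to 10 μM compound for 30 min. Aliquots were heated for 3 min across 48°C-58°C, pooled, brought to 0.5% NP-40 at 4°C and spun at 21,000xg for 90 min, with the supernatant taken as soluble protein. TMTpro 16plex LC-MS/MS with equalised channel sums quantified that protein. Values are log-two fold changes in thermal stability relative to solvent controls, taken from duplicates.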

[1] = compound: CNC(=O)C1=CC=CC=C1NC2=NC(=NC=C2Cl)NC3=C(C=C(C=C3)N4CCOCC4)OC
Outline: as §1

[2] = compound: CNc1nc(-c2ccc3c(N)n[nH]c3c2)cc(N2C[C@@H](C(=O)NC3CCCCC3)CC[C@H]2C)n1
Outline: as §1

encorafenib = compound: COC(=O)N[C@@H](C)CNc1nccc(-c2cn(C(C)C)nc2-c2cc(Cl)cc(NS(C)(=O)=O)c2F)n1 [encorafenib]
Outline: as §1

[3] = compound: COC(=O)[C@H](CCSC)NC(=O)C1=C(C=C(C=C1)NC[C@H](CS)N)C2=CC=CC=C2
Outline: as §1

alisertib = compound: COc1cc(Nc2ncc3c(n2)-c2ccc(Cl)cc2C(c2c(F)cccc2OC)=NC3)ccc1C(=O)O [alisertib]
Outline: as §1

gefitinib = compound: COc1cc2ncnc(Nc3ccc(F)c(Cl)c3)c2cc1OCCCN1CCOCC1 [gefitinib]
Outline: as §1

crizotinib = compound: C[C@@H](Oc1cc(-c2cnn(C3CCNCC3)c2)cnc1N)c1c(Cl)ccc(F)c1Cl [crizotinib]
Outline: as §1

duvelisib = compound: C[C@H](Nc1ncnc2nc[nH]c12)c1cc2cccc(Cl)c2c(=O)n1-c1ccccc1 [duvelisib]
Outline: as §1

tozasertib = compound: Cc1cc(Nc2cc(N3CCN(C)CC3)nc(Sc3ccc(NC(=O)C4CC4)cc3)n2)n[nH]1 [tozasertib]
Outline: as §1

doramapimod = compound: Cc1ccc(-n2nc(C(C)(C)C)cc2NC(=O)Nc2ccc(OCCN3CCOCC3)c3ccccc23)cc1 [doramapimod]
Outline: as §1

[4] = compound: COc1cc2nc(-c3cc(F)ccc3O)nc(N[C@@H]3CNC[C@H]3C(C)(C)O)c2cc1OC
Outline: as §1

lapatinib = compound: CS(=O)(=O)CCNCc1ccc(-c2ccc3ncnc(Nc4ccc(OCc5cccc(F)c5)c(Cl)c4)c3c2)o1 [lapatinib]
Outline: as §1

alvocidib = compound: CN1CC[C@H](c2c(O)cc(O)c3c(=O)cc(-c4ccccc4Cl)oc23)[C@H](O)C1 [alvocidib]
Outline: as §1

[5] = compound: C[C@H](C1=CC=C(C=C1)C(=O)NC2=C3C=CNC3=NC=C2)N
Outline: as §1

gandotinib = compound: Cc1cc(Nc2cc(CN3CCOCC3)c3nc(C)c(Cc4ccc(Cl)cc4F)n3n2)n[nH]1 [gandotinib]
Outline: as §1

[6] = compound: Cc1cccc(CC(=O)N2CCc3c2ccc(-c2cn(C)c4ncnc(N)c24)c3F)n1
Outline: as §1

defactinib = compound: CNC(=O)c1ccc(Nc2ncc(C(F)(F)F)c(NCc3nccnc3N(C)S(C)(=O)=O)n2)cc1 [defactinib]
Outline: as §1

pictilisib = compound: CS(=O)(=O)N1CCN(Cc2cc3nc(-c4cccc5[nH]ncc45)nc(N4CCOCC4)c3s2)CC1 [pictilisib]
Outline: as §1

bafetinib = compound: Cc1ccc(NC(=O)c2ccc(CN3CC[C@H](N(C)C)C3)c(C(F)(F)F)c2)cc1Nc1nccc(-c2cncnc2)n1 [bafetinib]
Outline: as §1

UniProt P12931, sequence (P12931 whole entry, looked up): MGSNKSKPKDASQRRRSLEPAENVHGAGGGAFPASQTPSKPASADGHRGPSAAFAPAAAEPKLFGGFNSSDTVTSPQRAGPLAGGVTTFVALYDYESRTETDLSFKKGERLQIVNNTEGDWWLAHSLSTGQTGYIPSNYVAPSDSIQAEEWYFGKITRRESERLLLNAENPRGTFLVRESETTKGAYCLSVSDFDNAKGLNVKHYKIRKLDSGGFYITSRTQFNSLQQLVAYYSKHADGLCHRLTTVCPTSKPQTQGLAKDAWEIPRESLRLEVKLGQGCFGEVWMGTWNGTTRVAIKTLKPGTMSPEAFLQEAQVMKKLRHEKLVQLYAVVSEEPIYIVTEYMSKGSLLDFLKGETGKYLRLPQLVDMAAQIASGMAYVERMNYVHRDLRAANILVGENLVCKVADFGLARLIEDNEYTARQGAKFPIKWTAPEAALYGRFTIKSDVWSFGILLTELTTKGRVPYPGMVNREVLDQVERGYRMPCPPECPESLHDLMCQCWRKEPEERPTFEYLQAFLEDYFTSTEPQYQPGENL
UniProt Q9Y2H1, sequence (Q9Y2H1 whole entry, looked up): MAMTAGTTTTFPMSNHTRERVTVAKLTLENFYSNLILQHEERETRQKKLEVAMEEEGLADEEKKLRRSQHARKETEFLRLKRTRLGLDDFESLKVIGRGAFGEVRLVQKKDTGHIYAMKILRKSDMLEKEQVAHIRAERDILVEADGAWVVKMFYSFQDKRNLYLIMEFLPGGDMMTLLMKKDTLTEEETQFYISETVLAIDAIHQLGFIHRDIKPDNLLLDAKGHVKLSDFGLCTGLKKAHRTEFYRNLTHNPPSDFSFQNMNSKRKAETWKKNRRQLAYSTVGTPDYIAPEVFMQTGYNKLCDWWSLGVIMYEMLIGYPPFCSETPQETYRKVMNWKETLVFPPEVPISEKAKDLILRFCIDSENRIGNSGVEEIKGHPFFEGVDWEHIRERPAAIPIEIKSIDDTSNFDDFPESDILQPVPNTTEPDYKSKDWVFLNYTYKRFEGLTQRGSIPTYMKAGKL
UniProt Q9UHW9, sequence (Q9UHW9 whole entry, looked up): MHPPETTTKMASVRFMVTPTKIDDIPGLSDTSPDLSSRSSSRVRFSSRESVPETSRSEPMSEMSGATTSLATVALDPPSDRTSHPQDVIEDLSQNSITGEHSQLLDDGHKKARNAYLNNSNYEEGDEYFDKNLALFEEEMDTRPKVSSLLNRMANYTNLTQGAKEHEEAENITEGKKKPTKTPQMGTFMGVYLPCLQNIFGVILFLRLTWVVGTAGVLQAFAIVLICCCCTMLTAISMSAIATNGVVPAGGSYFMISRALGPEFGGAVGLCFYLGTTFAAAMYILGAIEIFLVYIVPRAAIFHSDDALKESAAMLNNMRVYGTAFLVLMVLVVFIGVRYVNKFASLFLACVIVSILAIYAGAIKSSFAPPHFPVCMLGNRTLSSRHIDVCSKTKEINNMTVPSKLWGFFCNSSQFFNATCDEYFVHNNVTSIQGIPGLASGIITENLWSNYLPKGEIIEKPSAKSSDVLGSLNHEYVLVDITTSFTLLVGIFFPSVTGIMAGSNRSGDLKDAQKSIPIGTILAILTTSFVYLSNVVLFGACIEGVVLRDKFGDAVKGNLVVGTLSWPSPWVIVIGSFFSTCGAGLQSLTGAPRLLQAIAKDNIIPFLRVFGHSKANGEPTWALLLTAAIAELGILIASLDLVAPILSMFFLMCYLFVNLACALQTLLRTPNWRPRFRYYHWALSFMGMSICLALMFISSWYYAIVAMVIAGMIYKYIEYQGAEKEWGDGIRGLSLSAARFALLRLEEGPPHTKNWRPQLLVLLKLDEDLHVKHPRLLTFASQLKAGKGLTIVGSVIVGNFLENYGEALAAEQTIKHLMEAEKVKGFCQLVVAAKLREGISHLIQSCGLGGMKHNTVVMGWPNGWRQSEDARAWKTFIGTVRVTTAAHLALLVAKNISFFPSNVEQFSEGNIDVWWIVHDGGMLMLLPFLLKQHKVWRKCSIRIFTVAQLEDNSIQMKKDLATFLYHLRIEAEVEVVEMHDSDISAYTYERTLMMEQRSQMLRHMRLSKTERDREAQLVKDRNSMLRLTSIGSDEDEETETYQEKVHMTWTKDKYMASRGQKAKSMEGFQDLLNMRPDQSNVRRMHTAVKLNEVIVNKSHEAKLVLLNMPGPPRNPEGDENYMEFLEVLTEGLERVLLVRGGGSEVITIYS
UniProt O75182, sequence (O75182 whole entry, looked up): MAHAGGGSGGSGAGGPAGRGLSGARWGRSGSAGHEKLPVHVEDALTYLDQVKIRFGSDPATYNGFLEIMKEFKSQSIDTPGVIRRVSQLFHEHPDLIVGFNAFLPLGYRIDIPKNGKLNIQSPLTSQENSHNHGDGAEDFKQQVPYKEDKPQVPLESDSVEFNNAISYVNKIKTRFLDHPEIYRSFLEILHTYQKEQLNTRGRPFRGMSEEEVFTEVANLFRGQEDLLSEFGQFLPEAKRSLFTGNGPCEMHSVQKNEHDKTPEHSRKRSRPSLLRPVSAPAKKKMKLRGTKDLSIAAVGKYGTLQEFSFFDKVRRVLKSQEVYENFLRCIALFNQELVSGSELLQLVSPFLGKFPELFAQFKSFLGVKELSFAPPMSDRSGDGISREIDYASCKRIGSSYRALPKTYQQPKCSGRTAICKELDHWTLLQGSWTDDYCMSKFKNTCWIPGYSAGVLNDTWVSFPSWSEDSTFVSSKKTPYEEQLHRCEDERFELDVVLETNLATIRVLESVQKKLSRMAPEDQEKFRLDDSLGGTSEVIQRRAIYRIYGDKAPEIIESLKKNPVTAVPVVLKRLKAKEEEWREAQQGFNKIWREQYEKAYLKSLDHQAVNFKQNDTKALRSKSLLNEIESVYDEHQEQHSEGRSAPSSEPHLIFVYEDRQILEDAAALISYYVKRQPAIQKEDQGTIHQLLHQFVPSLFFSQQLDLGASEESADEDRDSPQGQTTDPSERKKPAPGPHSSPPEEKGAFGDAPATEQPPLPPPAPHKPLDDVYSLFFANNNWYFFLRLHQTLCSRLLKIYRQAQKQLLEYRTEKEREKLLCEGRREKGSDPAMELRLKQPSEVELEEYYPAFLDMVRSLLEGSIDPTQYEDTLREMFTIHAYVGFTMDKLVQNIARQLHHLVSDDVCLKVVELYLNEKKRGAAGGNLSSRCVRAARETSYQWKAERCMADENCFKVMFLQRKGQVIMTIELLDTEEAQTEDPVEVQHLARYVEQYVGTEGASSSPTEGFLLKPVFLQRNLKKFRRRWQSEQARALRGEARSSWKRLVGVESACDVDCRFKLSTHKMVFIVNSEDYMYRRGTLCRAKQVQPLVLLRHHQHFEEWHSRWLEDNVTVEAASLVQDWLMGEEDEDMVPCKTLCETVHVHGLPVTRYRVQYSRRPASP
UniProt Q8N196, sequence (Q8N196 whole entry, looked up): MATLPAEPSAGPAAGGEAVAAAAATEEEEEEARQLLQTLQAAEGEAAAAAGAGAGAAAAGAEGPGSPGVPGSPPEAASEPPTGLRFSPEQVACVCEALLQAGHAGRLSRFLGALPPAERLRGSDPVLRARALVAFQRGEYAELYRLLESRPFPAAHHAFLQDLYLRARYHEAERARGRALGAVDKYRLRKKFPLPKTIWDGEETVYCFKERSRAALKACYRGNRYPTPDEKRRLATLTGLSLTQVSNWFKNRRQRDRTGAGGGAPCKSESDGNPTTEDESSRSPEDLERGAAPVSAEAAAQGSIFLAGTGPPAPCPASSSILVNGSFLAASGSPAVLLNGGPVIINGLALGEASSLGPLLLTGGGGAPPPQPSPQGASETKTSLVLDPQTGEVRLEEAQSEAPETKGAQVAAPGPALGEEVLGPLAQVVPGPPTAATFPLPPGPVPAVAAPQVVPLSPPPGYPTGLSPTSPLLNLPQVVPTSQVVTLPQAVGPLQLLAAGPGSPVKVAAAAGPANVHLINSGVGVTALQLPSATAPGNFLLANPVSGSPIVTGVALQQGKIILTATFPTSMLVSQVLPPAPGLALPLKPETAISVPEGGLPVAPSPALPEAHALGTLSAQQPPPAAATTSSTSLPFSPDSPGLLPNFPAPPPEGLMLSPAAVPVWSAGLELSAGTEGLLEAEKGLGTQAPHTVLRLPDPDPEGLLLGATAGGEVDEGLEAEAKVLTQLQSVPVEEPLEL
UniProt Q15544, sequence (Q15544 whole entry, looked up): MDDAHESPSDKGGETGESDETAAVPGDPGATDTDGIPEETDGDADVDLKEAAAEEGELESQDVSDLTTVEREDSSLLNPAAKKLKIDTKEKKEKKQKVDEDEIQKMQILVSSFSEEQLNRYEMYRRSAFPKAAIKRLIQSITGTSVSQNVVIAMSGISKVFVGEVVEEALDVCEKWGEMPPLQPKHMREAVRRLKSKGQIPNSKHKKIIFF
UniProt Q9NZ72, sequence (Q9NZ72 whole entry, looked up): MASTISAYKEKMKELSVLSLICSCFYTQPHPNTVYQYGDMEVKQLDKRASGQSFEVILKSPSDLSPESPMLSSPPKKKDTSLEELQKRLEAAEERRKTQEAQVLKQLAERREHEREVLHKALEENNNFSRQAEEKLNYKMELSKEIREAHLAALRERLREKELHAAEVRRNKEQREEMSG
UniProt Q15506, sequence (Q15506 whole entry, looked up): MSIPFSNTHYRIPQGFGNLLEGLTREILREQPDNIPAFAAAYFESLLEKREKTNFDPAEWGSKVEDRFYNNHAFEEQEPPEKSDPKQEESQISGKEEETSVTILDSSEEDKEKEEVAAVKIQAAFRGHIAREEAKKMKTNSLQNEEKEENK
UniProt Q9P289, sequence (Q9P289 whole entry, looked up): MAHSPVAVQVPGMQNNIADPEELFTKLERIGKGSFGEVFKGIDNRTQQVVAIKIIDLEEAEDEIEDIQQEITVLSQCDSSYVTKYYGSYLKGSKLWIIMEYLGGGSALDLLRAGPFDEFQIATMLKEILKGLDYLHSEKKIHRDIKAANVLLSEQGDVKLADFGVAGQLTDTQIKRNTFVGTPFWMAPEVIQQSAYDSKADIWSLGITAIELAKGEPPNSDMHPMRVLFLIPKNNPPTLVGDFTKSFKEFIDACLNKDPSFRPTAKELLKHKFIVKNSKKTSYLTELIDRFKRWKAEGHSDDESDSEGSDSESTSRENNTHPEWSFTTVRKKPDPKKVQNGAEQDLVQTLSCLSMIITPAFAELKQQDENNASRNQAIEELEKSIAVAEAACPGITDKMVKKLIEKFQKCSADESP

Target | log2 fold change (Tubastatin A) | log2 fold change [1] | log2 fold change [2] | log2 fold change (encorafenib) | log2 fold change [3] | log2 fold change (alisertib) | log2 fold change (gefitinib) | log2 fold change (crizotinib) | log2 fold change (duvelisib) | log2 fold change (tozasertib) | log2 fold change (doramapimod) | log2 fold change [4] | log2 fold change (lapatinib) | log2 fold change (alvocidib) | log2 fold change [5] | log2 fold change (gandotinib) | log2 fold change [6] | log2 fold change (defactinib) | log2 fold change (pictilisib) | log2 fold change (bafetinib)
STK38L (UniProt Q9Y2H1) | -0.063 | 0.647 (active) | 0.06 | -0.036 | 0.193 | 0.06 | -0.049 | -0.059 | -0.007 | -0.009 | -0.025 | – | – | – | – | – | – | – | – | –
SLC12A6 isoform 2 (UniProt Q9UHW9) | -0.013 | -0.149 | -0.008 | 0.031 | 0.075 | – | – | -0.051 | -0.023 | 0.068 | 0.054 | -0.106 | -0.019 | – | – | – | – | – | – | –
SNIP1 (UniProt Q8TAD8) | – | – | – | – | – | -0.024 | -0.015 | – | – | – | – | – | – | – | – | – | – | – | – | –
STK17A (UniProt Q9UEE5) | – | – | – | – | – | -0.291 | -0.141 | – | – | – | – | – | – | 0.182 | 0.315 | -0.001 | -0.197 | – | – | –
SMPD2 (UniProt O60906) | 0.088 | -0.787 | -0.034 | 0.09 | -0.22 | – | – | – | 0.107 | -0.031 | – | -0.074 | 0.015 | -0.043 | 0.106 | -0.051 | 0.03 | – | – | –
SHC1 (UniProt P29353) | – | – | – | – | – | – | – | – | – | – | – | – | – | 0.144 | 0.029 | -0.033 | 0.009 | – | – | –
STK26 isoform 3 (UniProt Q9P289) | – | – | 0.058 | 0.034 | 0.001 | – | – | 0.095 | 0.008 | -0.001 | -0.416 | – | – | – | – | – | – | – | – | –
SPAG1 (UniProt Q07617) | 0.071 | – | – | – | – | – | – | 0 | – | – | -0.025 | -0.03 | -0.058 | – | – | – | – | -0.014 | 0.17 | -0.265
SPA17 (UniProt Q15506) | 0.021 | – | 0.038 | -0.007 | -0.032 | – | – | 0.019 | 0.009 | -0.022 | 0.054 | -0.038 | 0.058 | -0.208 | -0.498 (active) | 0.303 | 0.25 | 0.056 | -0.012 | -0.076
SIX5 (UniProt Q8N196) | 0.117 | 0.015 | 0.043 | – | – | 0.023 | 0.13 | -0.075 | 0.039 | – | 0.143 | 0.008 | -0.105 | 0.159 | 0.22 | -0.48 (active) | -0.306 | – | 0.015 | -0.009
STMN3 (UniProt Q9NZ72) | 0.009 | 0.014 | 0.029 | -0.015 | -0.021 | -0.082 | -0.041 | 0.009 | -0.023 | -0.023 | -0.003 | -0.012 | -0.017 | – | – | – | – | 0.023 | -0.08 | 0.041
SIN3B (UniProt O75182) | – | – | – | 0.12 | 0.272 | -0.064 | 0.793 | -0.057 | – | -0.095 | 0.584 | – | – | -0.463 | -0.318 | 0.116 | -0.611 | 0.185 | – | –
SMC1B isoform 3 (UniProt Q8NDV3) | 0.038 | 0 | 0.028 | 0.039 | -0.03 | 0.027 | 0.044 | -0.019 | 0.015 | 0.26 | -0.036 | -0.03 | 0 | – | – | – | – | 0.147 | -0.037 | -0.093
SLC22A18 (UniProt Q96BI1) | – | 0.052 | – | 0.009 | -0.013 | – | – | -0.064 | – | -0.004 | 0.032 | -0.077 | 0.072 | -0.035 | -0.094 | 0.147 | 0.033 | -0.076 | 0.026 | -0.001
TARDBP (UniProt K7EN94) | – | – | – | 0.224 | 0.04 | – | – | – | – | 0.257 | – | – | – | – | – | – | – | -0.197 | – | –
STAU1 isoform 3 (UniProt O95793) | – | -0.044 | – | – | – | -0.068 | 0.03 | 0.049 | – | – | 0.269 | – | – | -0.06 | -0.298 | 0.112 | 0.078 | – | 0.048 | -0.086
SURF2 (UniProt Q15527) | -0.276 | – | 0.013 | -0.001 | -0.319 (active) | -0.005 | -0.041 | -0.031 | 0.014 | -0.061 | -0.018 | 0.011 | -0.005 | -0.02 | -0.008 | 0.092 | 0.111 | 0.016 | -0.049 | -0.055
SMIM1 (UniProt B2RUZ4) | 0.123 | 0.097 | – | 0.226 | -0.07 | -0.149 | -0.279 | -0.106 | – | -0.019 | 0.034 | 0.022 | 0.098 | -0.031 | 0.121 | 0.106 | 0.011 | – | -0.028 | -0.021
SLC41A1 (UniProt Q8IVJ1) | 0.055 | 0.043 | – | 0.071 | -0.031 | 0.024 | 0.153 | 0.141 | – | -0.016 | 0.01 | 0.014 | -0.059 | -0.213 | -0.09 | 0.136 | 0.113 | – | – | –
SRC isoform 2 (UniProt P12931) | 0.133 | 0.118 | -0.031 | -0.171 | 0.399 | – | – | – | 0.001 | 0.098 | – | 0 | -0.001 | -0.035 | 0.151 | 0.061 | -0.015 | – | -0.078 | -0.153
TAF11 (UniProt Q15544) | 0.014 | – | 0.137 | -0.155 | 0.398 (active) | -0.053 | 0.064 | -0.085 | -0.06 | 0.102 | 0.023 | 0.048 | 0.003 | -0.015 | -0.036 | 0.026 | 0 | -0.151 | – | –
STK3 isoform 2 (UniProt Q13188) | -0.075 | – | 0.015 | -0.046 | -0.068 | – | 0.002 | 0.299 | -0.058 | 0.224 | -0.035 | 0.269 | -0.045 | – | -0.029 | 0.468 (active) | 0.122 | 0.205 | 0.02 | 0.001
SLCO4A1 (UniProt Q96BD0) | – | – | – | – | – | -0.041 | -0.001 | – | – | – | – | – | – | -0.129 | 0.016 | 0.062 | 0.012 | – | -0.687 (active) | -0.334
SMYD3 (UniProt Q9H7B4) | -0.122 | -0.018 | 0.028 | 0.022 | 0.071 | -0.044 | 0.034 | -0.146 | 0.062 | 0.023 | 0.053 | 0 | 0.017 | – | – | – | – | 0.036 | -0.018 | -0.062
SNRPD2 (UniProt K7EJB5) | -0.001 | -0.057 | 0.054 | -0.069 | 0.047 | 0.103 | 0.107 | -0.202 | 0.014 | 0.051 | 0.105 | 0.025 | 0.005 | – | – | – | – | -0.074 | – | –
